# Records with an inconclusive call do not appear. A number with no mark means an inactive call. Activity calls are given as the source filed them. The call rests on the fitted dose curve; in most records, active means well fitted inhibition curve with a large enough effect; inconclusive means small, poorly fitted or top-dose-only effect; inactive means flat fitted curve, though single readings scatter.
# Tests used:
# [1] = system: CRL-7250; test: Cytotoxic Profiling of Annotated Libraries Using Quantitative High-Throughput Screening (AID 1296008); conditions: Five cell lines viability, CellTiter-Glo ATP luminescence, 48-72 h; max response: hits give low values; further: nearly all actives have a fitted effect of over 60% in size
# Procedure, shortened: (§1)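 Compounds were pin-transferred onto cells and incubated 48 or 72 hr at 37 degree Celsius, 95% humidity. CellTiter-Glo was added, plates sat 10 min at room temperature, then ATP-coupled luminescence was imaged as the viability read-out.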
# [2] = system: HEK293; test: as above; conditions: Five cell lines viability, CellTiter-Glo ATP luminescence, 48-72 h; max response: hits give low values
# Procedure, shortened: as §1
# On the % scale 0 is the no-effect control and ±100 the full control effect; potency means the concentration at half of the fitted maximal effect.
compound,measurement,setting,value
COc1c2c(c(C)c3c1C(=O)OC3)O[C@@]1(C)CCC3(C(C)(C)O)OC(=O)CC[C@]3(C)[C@H]1C2 (stereo not given in full),max response,[1],-2.51%
same,max response,[2],-0.697%
Cc1ccc(C)c(OCCn2cc(C(=O)O)c3ccccc32)c1,max response,[1],-3.65%
same,max response,[2],-0.983%
CC1(C)CCC2(C(=O)OC3OCC(O)C(O)C3O)CCC3(C)C(=CCC4C5(C)CC(O)C(OC6OC(COC7OCC(O)C(O)C7O)C(O)C(O)C6O)C(C)(C)C5CCC43C)C2C1 (stereo not given),max response,[1],1.81%
same,max response,[2],-7.77%
Clc1cc2c(NC3CCCC3)nnc(-c3ccncc3)c2cc1Cl,max response,[1],-13.3%
same,max response,[2],-9.96%
CC1(C)[C@@H](O)CC[C@]2(C)[C@H]3CC=C4[C@@H]5C[C@](C)(C(=O)O)CC[C@]5(C)CC[C@@]4(C)[C@]3(C)CC[C@@H]12,max response,[1],-5.83%
same,max response,[2],2.45%
CC(C)N(CCCCOCC(=O)NS(C)(=O)=O)c1cnc(-c2ccccc2)c(-c2ccccc2)n1,max response,[1],-11.5%
same,outcome,[2],inactive
Cc1oc2ccccc2c1CNC(=O)NCc1cccs1,max response,[1],1.28%
same,max response,[2],-27.1%
OCC1OC(Oc2cc(O)cc(/C=C/c3ccc(O)cc3)c2)C(O)C(O)C1O (stereo not given),max response,[1],-6.35%
same,max response,[2],2.65%
CC1=C(C)C(=O)OC(C(C)C2CCC3C4C5OC5C5(O)CC(OC6OC(CO)C(OC7OC(C)C(O)C(O)C7O)C(O)C6O)CC(O)C5(C)C4CCC23C)C1 (stereo not given),outcome,[1],inactive
same,max response,[2],-0.932%
C=C1C(OC(=O)/C(C)=C\C)[C@@]23CCC4[C@@](C)(CCC[C@@]4(C)C(=O)O)C2CC[C@H]1C3OC(C)=O (stereo not given in full),max response,[1],-2.82%
same,max response,[2],-4.19%
CC(=O)O[C@@H]1[C@@H](O)[C@H](O[C@H]2CC[C@]34C[C@]35CC[C@]3(C)[C@@H]([C@@]6(C)CC[C@@H](C(C)(C)O)O6)[C@@H](O)C[C@@]3(C)[C@@H]5C[C@H](O[C@@H]3O[C@H](CO)[C@@H](O)[C@H](O)[C@H]3O)[C@H]4C2(C)C)OC[C@H]1O,max response,[1],1.83%
same,max response,[2],-2.54%
O=C(CCc1nnc2n(Cc3ccc(Cl)cc3)c(=O)c3ccccc3n12)NCCC1=CCCCC1,max response,[1],-19.2%
same,max response,[2],-12.9%
C/C=C/C1=CC2=C(CO1)C(=O)C(C)(O)C(OC(=O)c1c(C)cc(OC)cc1O)C2 (stereo not given),max response,[1],-7.89%
same,Potency,[2],11.4 µM (active)
Cn1nc(C(C)(C)C)cc1C(=O)NC(Cc1cccc(Cl)c1)C(=O)NCC#N (stereo not given),outcome,[1],inactive
same,max response,[2],-17.2%
CCOC(=O)C(CCc1ccccc1)NC1CSC(c2cccs2)CN(CC(=O)O)C1=O (stereo not given),max response,[1],2.02%
same,max response,[2],-2.54%
CC1OC(OC2C(CO)OC(OCC3OC(OC(=O)C45CCC(C)(C)CC4C4=CCC6C7(C)CCC(OC8OC(CO)C(O)C(OC9OC(CO)C(O)C(O)C9O)C8O)C(C)(C)C7CCC6(C)C4(C)CC5)C(O)C(O)C3O)C(O)C2O)C(O)C(O)C1OC1OC(CO)C(O)C(O)C1O (stereo not given),max response,[1],-0.747%
same,max response,[2],-0.594%
CC1(C(=O)O)CCCC2(C)C3CCC4CC3(CCC12)CC4=O (stereo not given),max response,[1],-1.87%
same,max response,[2],0.827%
CC(C)(C)NS(=O)(=O)c1cncc(-c2cc(F)c3nc(N)nn3c2)c1,outcome,[1],inactive
same,max response,[2],-1.27%
CC(C)=CCC/C(C)=C/CC/C(C)=C/COC1OC(COC2OCC(OC3OCC(O)C(O)C3O)C(O)C2O)C(O)C(OC2OC(C)C(OC3OC(C)C(OC4OCC(OC5OC(C)C(O)C(O)C5O)C(O)C4O)C(O)C3O)C(O)C2O)C1O (stereo not given),max response,[1],1.98%
same,max response,[2],4.79%
CCCOC(c1cc2nccc(C(=O)O)c2[nH]1)c1ccccc1Cl (stereo not given),max response,[1],-10.8%
same,max response,[2],-12.6%
Cc1ccc(-c2c(C(=O)CF)n(CCCO)c3ncnc(N)c23)cc1,max response,[1],-0.58%
same,outcome,[2],inactive
COc1cc(Nc2nc3ccccc3nc2NS(=O)(=O)c2ccc(NC(=O)c3ccc(OC)c(C)c3)cc2)cc(OC)c1,max response,[1],-3.06%
same,max response,[2],1.81%
Cc1cc(C)cc(C(=O)NOCCCCCC(=O)NO)c1,Potency,[1],8.2 µM (active)
same,Potency,[2],1.64 µM (active)
COC(=O)c1ccnc(-c2cc(C(=O)NCCc3ccccc3)ccn2)c1,max response,[1],-12.7%
same,max response,[2],-3.61%
CC(=O)OC1C(O)C2C(C)C3=CC(=O)OC3(O)CC2C2(C)CCCC(C)(CO)C12 (stereo not given),outcome,[1],inactive
same,max response,[2],-10%

# From PubChem BioAssay (NCATS)
